In PubChem BioAssay (NCATS):
Records with an inconclusive call do not appear. Activity calls are given as the source filed them. Calls follow the shape of the dose curve; as a rule, active = well fitted inhibition curve with a large enough effect; inconclusive = small, poorly fitted or top-dose-only effect; inactive = flat fitted curve, though single readings scatter.

How the values were obtained:
Assay in all cases: qHTS profiling for inhibitors of Plasmodium falciparum proliferation (AID 504749); also: nearly all actives have a fitted effect of over 60% in size
Settings in all cases: P. falciparum in erythrocytes, SYBR Green DNA, 72 h; series mostly up to 28.7 µM
[1] = test system: CP260
Outline: (§1)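 Quantitative HTS: compounds pinned into medium, infected erythrocytes added (0.3% parasitemia, 2.5% hematocrit), 72 h culture at 37 C under 5% CO2. Saponin/Triton lysis with SYBR Green I, overnight RT, then fluorescence read.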

[2] = test system: CP262
Outline: as §1

[3] = test system: CP265
Outline: as §1

[4] = test system: CP266
Outline: as §1

[5] = test system: CP268
Outline: as §1

[6] = test system: CP269
Outline: as §1

[7] = test system: CP286
Outline: as §1

[8] = test system: CP291
Outline: as §1

[9] = test system: CP297
Outline: as §1

[10] = test system: CP305
Outline: as §1

[11] = test system: CP315
Outline: as §1

[12] = test system: CP325
Outline: as §1

[13] = test system: CP329
Outline: as §1

[14] = test system: CP335
Outline: as §1

[15] = test system: DFO2036
Outline: as §1

[16] = test system: DIV14
Outline: as §1

[17] = test system: DIV17
Outline: as §1

[18] = test system: DIV30
Outline: as §1

[19] = test system: Dd2
Outline: as §1

[20] = test system: ECU
Outline: as §1

[21] = test system: FAB9
Outline: as §1

[22] = test system: HB3
Outline: as §1

[23] = test system: ICS
Outline: as §1

[24] = test system: JCK
Outline: as §1

[25] = test system: N140
Outline: as §1

[26] = test system: P93_24
Outline: as §1

[27] = test system: PAD
Outline: as §1

[28] = test system: PC15
Outline: as §1

[29] = test system: PC26
Outline: as §1

[30] = test system: PC49
Outline: as §1

[31] = test system: SC27B
Outline: as §1

[32] = test system: TAB109
Outline: as §1

[33] = test system: TAB113
Outline: as §1

[34] = test system: TAB165
Outline: as §1

[35] = test system: W2
Outline: as §1

Measured: Potency

C[C@H](CCC(=O)O)[C@H]1CC[C@@H]2[C@H]3[C@@H](C[C@@H](O)[C@]21C)[C@]1(C)CC[C@H](O)C[C@@H]1C[C@@H]3O
inactive: all assays above
